Data as given in PubChem BioAssay AID463173 (ICCB-Longwood Screening Facility, Harvard Medical School, 2010).
The campaign covered roughly 52,000 compounds. About 4,300 (8.3%) were called active. The sample holds actives, similar compounds and a random draw of the others, so the mix is not that of the screen. Cut-off read from the data, not from the text of the source: active = survival mostly below about 52% (no sharp cut-off); inactive = mostly above about 56%.

System: DeltatarO mutant
Experiment: S. aureus survival, RN4220 and DeltatarO strains – OD600, teichoic acid synthesis inhibitors, primary screen (AID 463173)
Details: S. aureus RN4220 wild type/DeltatarO growth, OD600, 18 h, hits give low values, screened at 18.75 µg/mL (by protocol)

Row | SMILES | survival
1 | CC1CCCN(c2nc(-c3ccccc3O)nc3ccccc23)C1 (stereo unspecified) | -6% (active)
2 | COc1ccc(-c2cc(C(=O)Nc3c(Cl)cccc3Cl)no2)cc1OC | 58% (inactive)
3 | CCN(C(=O)CSc1nnc(Cn2nnc3ccccc32)o1)c1nc(-c2ccccc2)cs1 | 80% (inactive)
4 | Cc1ccc(-c2noc(-c3ccc(NCc4ccco4)c([N+](=O)[O-])c3)n2)cc1 | 98% (inactive)
5 | COc1cccc(C(=O)Nc2ccc(C(=O)OCc3cc(=O)n4cc(C)sc4n3)cc2)c1 | 66% (inactive)
6 | c1ccc(Oc2ccc(N=NN3CCCCC3)cc2)cc1 | 74% (inactive)
7 | Cc1oc2ccc(O)c(CN3CCN(Cc4ccccc4)CC3)c2c1C(=O)Nc1cccc(Cl)c1C | 72% (inactive)
8 | O=C(Nc1cc2c(cc1C(=O)c1ccccc1)OCCO2)c1ccc(Br)cc1 | 82% (inactive)
9 | O=C(NC1CCCC1)c1ccc(CSc2nc3cccnc3n2Cc2ccccc2F)cc1 | 37% (active)
10 | O=C(NCC1CCCO1)c1cc2ccccc2oc1=O (stereo unspecified) | 80% (inactive)
11 | CCc1nc(Nc2ccc(F)c(Cl)c2)c2c3c(sc2n1)CCCC3 | -4% (active)
12 | COc1ccc(CNC(=O)c2ccc(NC(=O)N3CCSc4ncccc43)cc2)cc1 | 84% (inactive)
13 | O=C(CSC1=Nc2ccccc2C2=NC(CCC(=O)NC3CCCCC3)C(=O)N12)Nc1cccc(Cl)c1 (stereo unspecified) | 112% (inactive)
14 | Cc1ccc(NC(=O)Cn2c(=O)n(CCC(=O)NCc3ccc4c(c3)OCO4)c(=O)c3sccc32)c(C)c1 | 87% (active)
15 | O=C(NCc1ccc(F)cc1)C(=O)Nc1ccc2nc3n(c(=O)c2c1)CCCCC3 | 94% (inactive)
16 | Cc1ccc(C(=O)NCC(c2ccco2)S(=O)(=O)c2ccc(Cl)cc2)cc1C (stereo unspecified) | 55% (inactive)
17 | CCOC(=O)c1[nH]c(C)c(CCC(=O)Nc2ccc(C(C)=O)cc2)c1C | 72% (inactive)
18 | Cc1occc1C(=O)NN=C1c2ccccc2-c2ccccc21 | 69% (inactive)
19 | Cc1cccc(NC(c2ccccc2C)c2ccc3ccc(C)nc3c2O)n1 (stereo unspecified) | 0% (active)
20 | Cc1ccc(C)c(CN2CCCN(Cc3ccccc3C)S2(=O)=O)c1 | 87% (inactive)
21 | O=C1CC(c2nc3ccccc3n2CCCOc2ccccc2)CN1c1ccc(F)cc1 (stereo unspecified) | 97% (inactive)
22 | Cc1ccc(CNC(=O)c2sc3nc4n(c(=O)c3c2C)CCCCC4)cc1 | 53% (active)
23 | CC(C)c1ccc2c(c1)NC(c1ccncc1)=NC(c1cccs1)=N2 | 72% (inactive)
24 | Cc1c(C(=O)N(Cc2ccc(N(C)C)cc2)CC2CCCO2)oc2ccc(Br)cc12 (stereo unspecified) | 58% (inactive)

Row | SMILES | survival
25 | Cc1c(C(=O)N2CCCCCC2)c(S(=O)(=O)Nc2ccc(OC(F)(F)F)cc2)c(C)n1C | 113% (inactive)
26 | COc1ccc(NC(=O)c2cnc(N3CCCCC3)c3ccccc23)cc1Cl | 78% (inactive)
27 | COc1ccc(OCc2nc(-c3ccc(OC)c(OC)c3)no2)cc1 | 61% (inactive)
28 | Cc1cc(NC(=O)c2cc(-c3ccc(Cl)cc3)on2)nn1Cc1ccc(Cl)cc1 | 140% (inactive)
29 | CC(C)(C)c1nnc(NS(=O)(=O)c2ccc(F)cc2)s1 | 82% (inactive)
30 | CCCC(=O)N1CCCC(c2nc(-c3ccc(C(C)C)cc3)no2)C1 (stereo unspecified) | 103% (inactive)
31 | CC(C)c1ccc(NC(=O)c2cnn3c(C(F)F)cc(-c4ccccc4)nc23)cc1 | 65% (inactive)
32 | Cc1cc(Nc2cccc(C(F)(F)F)c2)nc2ccc(NC(=O)c3cccc(Cl)c3)cc12 | 92% (inactive)
33 | O=C(NCc1ccc(F)cc1)C1CCN(c2ncnc3c2nc2n3CCCCC2)CC1 | 86% (inactive)
34 | Cc1ccc2oc(=O)n(CCCOc3ccc(Cl)cc3)c2c1 | -3% (active)
35 | CCOc1ccc(NCc2n[nH]c(=S)n2-c2ccc(C)cc2)cc1 | 90% (inactive)
36 | COc1ccc(NC(=O)c2ccco2)cc1NC(=O)COc1ccccc1 | 45% (active)
37 | COc1ccc(CCNC(=O)C(=O)NCC(c2ccco2)S(=O)(=O)c2cccs2)cc1 (stereo unspecified) | 99% (inactive)
38 | Cc1cc(Nc2ccc(Cl)cc2)n2cnnc2n1 | 65% (inactive)
39 | Cc1ccc(CCNc2nc3ccccc3c3nc(-c4cccnc4)nn23)cc1 | 66% (inactive)
40 | O=C1c2[nH]nc(-c3ccc(F)cc3)c2C(c2ccccc2F)N1c1ccccc1 (stereo unspecified) | 10% (active)
41 | CCOc1ccc(CNC(=O)c2ccc3c(c2)nc2n3CCC(C)C2)cc1OC (stereo unspecified) | 73% (inactive)
42 | CCCN(c1ccc(C(C)C)cc1)S(=O)(=O)c1ccc2c(c1)oc(=O)n2CC(=O)OCC | 73% (inactive)
43 | CCOc1ccc(C(=O)Nc2c(C(=O)c3ccccc3)oc3ccccc23)cc1 | 72% (inactive)
44 | Cc1cc(-c2ccccc2)n2nc(-c3ccccc3)cc2n1 | -3% (active)
45 | Cc1ccc(NS(=O)(=O)c2ccc3c(c2)n(C)c(=O)n3C)cc1C | 67% (inactive)
46 | CCOc1ccc(C(=O)CSc2nc3cc(C(=O)NC4CCCC4)ccc3c(=O)n2CC2CCCO2)cc1 (stereo unspecified) | 8% (active)
47 | CCC(C)NC(=O)C1CCCN(S(=O)(=O)c2ccc(C)c(Cl)c2)C1 (stereo unspecified) | 94% (inactive)
48 | Cc1ccc(-c2nc(NC(=O)CSc3nc(C)nc4sc5c(c34)CCCC5)ns2)cc1 | 53% (inactive)

Row | SMILES | survival
49 | O=C(NCc1nc(-c2ccccc2)no1)c1ccco1 | 68% (inactive)
50 | COc1ccc(OC(=O)c2cc(-c3ccc4c(c3)OCCO4)on2)cc1 | 101% (inactive)
51 | COc1ccccc1C(=O)Nc1ccc(OCc2cc(=O)n3cc(C)sc3n2)cc1 | 130% (inactive)
52 | Cc1ccc(-c2c3c(=O)n(C)c(=O)n(C)c3c3c(C(F)(F)F)nc4ccccc4n23)cc1 | 77% (inactive)
53 | COc1ccc(N2CCN(C(=O)CSc3nnc4c(C)cc5cc6c(cc5n34)OCCO6)CC2)cc1 | 86% (inactive)
54 | CCOc1ccc(C2N3CC4(C(C)C)CN2CC(C(C)C)(C3)C4=O)cc1OC (stereo unspecified) | 91% (inactive)
55 | COc1ccc(-c2noc(CSc3nnc(-c4ccncc4)n3-c3ccccc3)n2)cc1 | 70% (inactive)
56 | CCC(=O)N1CCc2cc(Br)cc(S(=O)(=O)CCC(=O)NCc3ccc(F)cc3)c21 | 80% (inactive)
57 | Nc1ccc2nc(SCCOc3ccccc3)sc2c1 | 88% (inactive)
58 | O=C(Nc1ccc(Br)cc1)c1ccc(F)c(S(=O)(=O)NC2CCCCCC2)c1 | 84% (inactive)
59 | CC1=C(c2ccc(C)c(C)c2)S(=O)(=O)N=C1N1CCC(C(=O)N2CCC(C)CC2)CC1 | 72% (inactive)
60 | COc1ccc(C(=O)Nc2nnc(S(=O)(=O)N(C)c3ccc(C)cc3)s2)cc1 | 79% (inactive)
61 | Cc1cc(C)cc(NC(=O)Cn2c(C)cc(C)c(C#N)c2=O)c1 | 89% (inactive)
62 | COC(=O)CN(C#N)c1nc(SC)nc(N(C)C)n1 | 52% (active)
63 | COC(=O)c1cnn2c(C(F)(F)F)cc(-c3ccccc3)nc12 | 68% (inactive)
64 | COc1ccc(-c2noc(C3CC(=O)N(c4ccccc4)C3)n2)c(OC)c1 (stereo unspecified) | 101% (inactive)
65 | CCc1cccc(C)c1NC(=O)C1CCN(c2nn3c(=O)cc(C)nc3s2)CC1 | 119% (inactive)
66 | Cc1ccc(NC(=O)CCn2c(=O)c3cccn3c3ccccc32)cc1Cl | 45% (active)
67 | Cn1ncc2c(Nc3cccc(F)c3)ncnc21 | 117% (inactive)
68 | COc1ccc(C)cc1NC(=O)Cn1c(=O)n(Cc2nc(C)no2)c(=O)c2ccccc21 | 79% (inactive)
69 | CCC(CC)C(=O)Nc1nnc(C(C)(C)C)s1 | 95% (inactive)
70 | COc1ccc(OC)c(CCNC(=O)c2sc3nc4n(c(=O)c3c2C)CCCC4)c1 | 80% (inactive)
71 | Cc1ccc(CNC(=O)C(C)n2nc(C)n3c(cc4sccc43)c2=O)cc1 (stereo unspecified) | 111% (inactive)
72 | CCN(CC)C(=O)c1ccccc1C | 48% (active)

Row | SMILES | survival
73 | O=C(NCc1ccc(Cl)cc1)C1CCCN(C(=O)c2cnn(-c3ccc(F)cc3)c2-n2cccc2)C1 (stereo unspecified) | 73% (inactive)
74 | CCN(CC)c1ccc(-c2nc(-c3ccccn3)no2)cc1[N+](=O)[O-] | 41% (active)
75 | COc1ccc(NC(=O)c2ccc3c(c2)N(Cc2cccc(Cl)c2)C(=O)c2ccccc2S3=O)cc1Cl (stereo unspecified) | 112% (inactive)
76 | Oc1c(C(Nc2ccccn2)c2ccccc2F)ccc2cccnc12 (stereo unspecified) | 102% (inactive)
77 | CCCn1c2ccccc2c2cnn(CC(=O)NCCCOC(C)C)c(=O)c21 | -5% (active)
78 | CCCOc1ccc(CNC(=O)c2cc3oc4ccccc4c3n2C)cc1 | 73% (inactive)
79 | CCN(CC)c1ccc(NC(=O)c2sc3ccccc3c2Cl)cc1 | -2% (active)
80 | O=C(CN1C(=O)COc2ccc(S(=O)(=O)N3CCOCC3)cc21)Nc1ccc(F)c(Cl)c1 | 106% (inactive)
81 | COC(=O)c1sc(-c2ccccc2)cc1NC(=O)Nc1ccc(F)cc1 | 21% (active)
82 | Cc1c(C(=O)N2CCCCCC2)c(S(=O)(=O)NCc2ccccc2)c(C)n1C | 77% (inactive)
83 | Cc1ccc(OCC(=O)Nc2nnc(SCc3cc(=O)n4cccc(C)c4n3)s2)cc1 | 76% (inactive)
84 | CCOC(=O)c1ccc(NC(=O)CCCc2nc(-c3cc(OC)c(OC)c(OC)c3)no2)cc1 | 44% (active)
85 | Cc1nc(CC(=O)Nc2cc(Cl)ccc2C)cs1 | 45% (active)
86 | O=C(Nc1cccc(F)c1)/C(=C\c1cccs1)NC(=O)c1cccs1 | 79% (inactive)
87 | N#Cc1ccccc1Cn1c(=O)n(Cc2ccc(C(=O)NC3CCN(Cc4ccccc4)CC3)cc2)c(=O)c2ccccc21 | 90% (inactive)
88 | CCc1ccccc1NC(=O)CSc1nnc(-c2cc(OC)c(OC)c(OC)c2)o1 | 111% (inactive)
89 | CCOc1ccccc1CNC(=O)CCC(=O)N1CCSc2ccccc21 | 107% (inactive)
90 | Cc1ccc(NC(=O)Cn2nc(N3CCN(c4ccccc4)CC3)ccc2=O)cc1F | 83% (inactive)
91 | COCCNC(=O)c1ccc2c(c1)NC(=O)C(CS(=O)(=O)Cc1ccc(F)cc1Cl)N2 (stereo unspecified) | 130% (inactive)
92 | Fc1ccc(-c2noc3ncnc(NCC4CCN(Cc5ccc(Cl)cc5)CC4)c23)cc1 | 72% (inactive)
93 | Cc1ccc(NC(=O)c2cnc(N3CCCC3)nc2C)cc1F | 89% (inactive)
94 | COc1ccc(CCN2C(=O)CN(C3CCCCCC3)C(=O)C2c2ccc(Cl)cc2)cc1OC (stereo unspecified) | 81% (inactive)
95 | C#CCOc1ccc(-c2nnc(Nc3cccc(C)c3)c3ccccc23)cc1 | 31% (active)
96 | CCOc1ccc(CCNC(=O)CCCc2cc(-c3ccc(OCC)cc3)on2)cc1 | 92% (inactive)
